The full list was thinned out, with hits kept by preference.
NPR1 activator: GC-A (human) enzyme activation; P16066; HEK293 GC-A cells, cGMP TR-FRET, EC30 ANP; 0% at EC30 ANP, 100% saturating ANP; activation, % at 10 µM; 370,000 compounds, 0.14% hits; AID 1671463; in the data active = activation above about 40%
HDAC3 inh: inhibitors of human histone deacetylase 3; recombinant HDAC3, fluorogenic peptide/trypsin coupled, fluorescence; O15379; inhibition, % at 8.3 µM; 320,000 compounds, 0.15% hits; in the data active = inhibition above about 26%, passing the limit was not always enough
ALR inh: inhibitors of human sulfhydryl oxidase ALR | P55789 | purified ALR, DTT oxidation, H2O2 HRP-luminol luminescence | inhibition, % (test concentration not listed) | 290,000 compounds, 3.8% hits | AID 485317;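 active = mean replicate inhibition above about 79%, with every replicate also reaching it, limit read from the data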
GC-B act: GC-B (human) receptor activation. P20594. HEK293-GC-B cells, CNP EC30, cGMP TR-FRET; 0% at EC30 CNP, 100% saturating CNP. activation, % at 10 µM. 370,000 compounds, 0.11% hits. AID 1920062;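 active = activation at 10 µM reaching about 35% in either raw or pattern-adjusted values, limit read from the data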
Of the large screens only hits and unclear results are named; the others gave an inactive call.

Cn1cccc1CC(=O)N/N=C/c1ccc([N+](=O)[O-])cc1	ALR inh 99
O=C(O)c1ccccc1C(=O)Nc1ccc(Oc2ccccc2)cc1	ALR inh 93.6
CCOC(=O)C1CCN(c2c(NCCCN(CC)c3ccccc3)c(=O)c2=O)CC1	ALR inh 90
COc1ccc(C(=O)CSc2nnc(Cn3cnc4ccccc43)o2)cc1	none
COC(=O)c1cccc(C(=O)N2CCCC(CCC(=O)N(C)CCc3ccccn3)C2)c1 (centres undefined)	none (no result: HDAC3 inh)
CC(C)NC(=S)NNc1ncnc2sc3c(c12)CC(C)(C)OC3	GC-B act 38
COc1ccc(NCc2nnc(SCC(=O)Nc3cccc(C)c3)o2)cc1	HDAC3 inh inconclusive, ALR inh 98.9
COc1ccc(OC)c(C(=O)N2CCCC(Nc3ccc(F)cc3)C2)c1 (centres undefined)	ALR inh 94
O=C(NC(=S)Nc1ccccc1N1CCCC1)c1cccc(F)c1	none
COC(=O)c1ccccc1NC(=O)NCC1CCN(Cc2ccc(OC)cc2)CC1	none (no result: HDAC3 inh, ALR inh)
CC(C)(C)c1cc(NC(=O)C2(C)CCN2C(=O)C2(c3ccccc3)CCCC2)no1 (centres undefined)	none (no result: HDAC3 inh, ALR inh)
COc1cc(C(=O)NC(=S)NNC(=O)c2cnccn2)cc(OC)c1OC	ALR inh 95.9
O=C1CC(N2CCN(c3ccc(O)cc3)CC2)C(=O)N1c1ccc2c(c1)OCO2 (centres undefined)	ALR inh 99
COC(=O)C1=C(C)NC(=O)NC1c1ccc(-c2ccc(Cl)cc2)o1 (centres undefined)	HDAC3 inh 44.7
COCCN=c1scc(-c2cccs2)n1/N=C/c1ccc(O)c(O)c1O	ALR inh 99
CCOC(=S)SCC(=O)Nc1nccs1	ALR inh 88
Cc1noc2ncnc(Sc3ccc(Br)cc3)c12	ALR inh 98.7
CC(=O)CC(=O)Nc1ccn(-c2ccccc2)n1	ALR inh 81.8
O=C(Cn1nnc(-c2ccccc2F)n1)Nc1ccc2c(c1)OCCO2	none
C=CCn1c(SCC(=O)c2ccc(O)c(O)c2)nnc1-c1ccc(OC)cc1	ALR inh 91
O=C(CN1CCOCC1)NNc1c2ccccc2nc2ccccc12	ALR inh 98
Cc1ccc(N2CCN(C(=O)C(=O)c3cccc(Br)c3)CC2)cc1	none (no result: HDAC3 inh, ALR inh)
CC(=O)c1cccc(N(CC(=O)NC2CCCCC2)C(=O)Cn2nnc(-c3ccccc3)n2)c1	none
O=C1CCCC2=C1[C@@]1(O[C@H]3C=CC=CN23)C(=O)N(c2ccccc2)c2ccccc21	none (no result: HDAC3 inh, ALR inh)
CCn1c(NC(=O)c2ccc(F)cc2)c2ccccc2nc1=O	none
O=C(NCc1ccc(Cl)cc1)C1CCN(S(=O)(=O)c2ccc(F)cc2)CC1	none
COc1cc(C2CC(=O)N3CN(Cc4ccco4)CSC3=C2C#N)ccc1OCc1ccccc1 (centres undefined)	none
CCSc1nc(O)cc(=O)n1-c1ccc(OC)cc1	none
CCC(c1nnnn1CCOC)N(Cc1cc2c(C)cc(C)cc2[nH]c1=O)CC1CCCO1 (centres undefined)	none
O=C(Nc1ccc(F)c(Cl)c1)c1cncs1	none
O=C(CCSCCC(=O)NCc1ccco1)NCc1ccco1	none
CC(NC(=O)c1ccc(N(C)C)cc1)C(c1cccs1)N1CCN(C)CC1 (centres undefined)	ALR inh 78.1
O=C(c1ccc(CS(=O)Cc2ccccc2Cl)o1)N1CCN(c2cccc(Cl)c2)CC1 (centres undefined)	ALR inh 99
COc1ccc(/C=N/NC(=O)c2cc(C34CC5CC(CC(C5)C3)C4)[nH]n2)cc1OC	none
CCn1c(O)c(C=Nc2ccccc2)sc1=S	HDAC3 inh inconclusive
c1ccc2c(c1)Nc1cc3ccccc3cc1S2	none
CC(=O)OC[C@H]1O[C@H](C#Cc2ccc(C(C)(C)C)cc2)C=C[C@H]1OC(=O)Nc1ccccc1	none (no result: HDAC3 inh, ALR inh)
COc1ccc(NC(=O)CNS(=O)(=O)c2ccc3nc(C)sc3c2)c(OC)c1	ALR inh 98.8
C/C(=N/NC(=O)c1sc(NS(=O)(=O)c2ccc(C)cc2)nc1C)c1sc(N)nc1C	ALR inh 98.7
Cc1ccccc1Nc1c(-c2ccccn2)nc2ccccn12	ALR inh 99
C/C(=N\NC(=O)c1cc(O)ccc1O)c1cccc(NC(=O)c2cccc(Cl)c2)c1	ALR inh 90
CCCCC(=O)NC(=O)NC(c1ccccc1)c1ccccc1	none
C=CCn1c(NCc2ccc(N(C)C)cc2)nc2ccccc21	ALR inh 98.7
CC12CCC(C(=O)NNC(=O)c3ccccc3)(OC1=O)C2(C)C (centres undefined)	none
O=C(Cn1cnc2ccccc2c1=O)N1CCN(Cc2ccc(F)cc2)CC1	none (no result: HDAC3 inh, ALR inh)
COc1ccc(NC(=O)CSc2nnc(Cc3ccccc3)c(=O)n2N)c(OC)c1	none
CC1(C)Cc2c(c(=S)nc(-c3ccccc3)n2Cc2cccnc2)CO1	none (no result: ALR inh)
COc1ccccc1-c1cc(C(F)(F)F)nc(S(=O)(=O)CCCC(=O)Nc2cc(C)on2)n1	NPR1 activator 76
CCN(CC)c1ccc(NC(=O)CNCc2ccccc2Cl)c(C)c1	ALR inh 99
Cc1ccc(S(=O)(=O)CCC(=O)Nc2ccccc2C)cc1	none
Cc1cc(Nc2ccccc2)n(CCO)n1	HDAC3 inh inconclusive, ALR inh 99
COc1ccc(S(=O)(=O)n2nc(OC(=O)c3ccccc3)cc2N)cc1	HDAC3 inh 53.9 (no result: ALR inh)
CCOc1ccc(Nc2nc(Cc3nnc(SCC(=O)O)o3)cs2)cc1	ALR inh 86.5
COc1ccc(NCc2nnc(SCC(=O)c3ccc(OC)cc3)o2)cc1	HDAC3 inh 41.1, ALR inh 98.4
COc1cc(/C=N/Nc2ccc(Cl)c(C(=O)O)c2)ccc1OC(=O)c1cccs1	ALR inh 97.3
S=C(c1ccc(-c2cccc(Cl)c2)o1)N1CCOCC1	GC-B act 35
Cc1cc(C)nc(NNC(=O)c2ccccc2O)n1	ALR inh 95
OCCNc1nc(Nc2ccc(O)cc2)nc2ccccc12	ALR inh 99
OCCNCC(O)CN1c2ccccc2Sc2ccccc21 (centres undefined)	ALR inh 99
COc1ccc(CNC(=O)CSCc2ccccc2Cl)cc1	ALR inh 98
CCOc1ccc(NC(=O)C(C)Sc2nnnn2C)cc1 (centres undefined)	none (no result: HDAC3 inh)
COC(=O)[C@]1(C)N[C@H](CN(C)S(=O)(=O)c2ccc(OC)cc2)[C@@H]2C(=O)N(C)C(=O)[C@@H]21	none
C=C(CCC(=O)c1ccccc1)C(=O)c1ccccc1	ALR inh 97
Cc1cccc(NC(=O)CSc2ncnc3nc[nH]c23)c1	ALR inh 90
Nn1c(SCC(=O)Nc2ccc(OC(F)F)cc2)nnc(Cc2ccccc2)c1=O	ALR inh 97.9
Cc1ccc(NCc2nc3ccccc3n2C)cc1	none
CCc1ccc2[nH]c3nc(C)cc(C)c3c(=O)c2c1	NPR1 activator 41, GC-B act 37
Cc1ccc(NC2c3ccccc3C(=O)N2CCN2CCOCC2)cc1 (centres undefined)	ALR inh 97.9
C=CCNC(=O)C1CC1(c1ccc(C)cc1)c1ccc(C)cc1 (centres undefined)	none (no result: ALR inh)
CC(=O)Nc1ccc(-c2nc3cc(Cl)ccc3o2)cc1	none
O=C(O)c1ccccc1-c1ccccc1C(=O)Nc1ccc2c(c1)CCC2	none
COC(=O)CNc1c(-c2ccccc2)nc2ccc(Br)cn12	ALR inh 99

Screening results as filed in PubChem BioAssay.
